Source: PubChem BioAssay (National Center for Advancing Translational Sciences (NCATS))
This is one part of a sample in which hits are shown more often than they occur.
Pf Dd2 inh: qHTS Primary assay for Inhibitors of Plasmodium falciparum Dd2 growth in vitro; AID 1347417, 2020; 4.3% of 120,000 active; P. falciparum Dd2 growth, SYBR Green, 72 h; Potency, µM (doses to about 28.9 µM), hits mostly inhibitors; active means well fitted inhibition curve with a large enough effect; further: nearly all actives have a fitted effect of over 65% in size
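Infected erythrocytes (Dd2, 0.3% parasitemia, 2.5% hematocrit final) are added to compound in RPMI-1640/Albumax II medium, grown 72 h at 37C in low oxygen, then lysed with saponin/Triton-X containing SYBR Green and read by fluorescence.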
A number is an active result; . = inactive; [ ] = another dose, or the depositor's remark.

SMILES | Pf Dd2 inh
CN1CCN(c2nc3c(c(=O)[nH]2)CCN(Cc2ccc(Br)s2)CC3)CC1 | .[5.79 µM]
CCOC(=O)C(C)Sc1nnc2cc(C)c3ccccc3n12 (centres undefined) | .
CCN(CC)C1CCOC2(CCN(C(=O)c3n[nH]c4ccccc34)CC2)C1 (centres undefined) | .
Oc1ccccc1Nc1nc(-c2ccccc2)c2cc(Cl)ccc2n1 | 5µM
O=C1NCCC[C@@H]1NC(=O)[C@H]1CN(C(=O)C2CCNCC2)CCN1C(=O)c1cccs1 | .
C=CCc1cc(-c2c(-c3ccccc3)ncn2CCOCCO)cc(OC)c1O | 6.3µM
Cc1nn(-c2ccc(C(F)(F)F)cc2)c(C)c1[C@@H]1C=C[C@@H](NC(=O)CCCC(=O)O)C1 | .
CCCOc1ccc(CNC(=O)CCCn2nc(C)c3sc4ccccc4c3c2=O)cc1 | .
Cc1c(C(=O)N(C)C)sc2c1c(=O)n(-c1ccc(Cl)c(Cl)c1)c(=O)n2CC(=O)C(C)(C)C | .
Oc1ccccc1-c1cc(-c2cccnc2)c2cncn2c1 | 0.35µM
Cc1cccc(NC(=O)N2CCC(CN3CCC(C)CC3)CC2)c1C | .
Cc1ccc(-c2nc(C(=O)NCCc3ccc(S(N)(=O)=O)cc3)no2)cc1 | .
O=C1NCCCCCCN(Cc2ccncc2)[C@@H]2CN(S(=O)(=O)Cc3cccc(F)c3)CC[C@H]12 | 8.91µM
COCCNC(=O)C1COC2(CCN(C(=O)c3cccc(OC)c3)CC2)N1C(=O)c1ccccc1 (centres undefined) | .
CC(C)(C)C1CCc2c(sc(NC(=O)C3c4ccccc4Oc4ccccc43)c2C(N)=O)C1 (centres undefined) | 13µM
Cc1ccc(C)c(Cn2c3ccccc3c3cnn(CC(=O)NCCCc4ccccc4)c(=O)c32)c1 | .
COc1ccccc1N1CCN([C@H]2[C@@H]3OC[C@@H](O3)[C@@H](NC(=O)NC3CCCCC3)[C@@H]2O)CC1 | .
CCc1ccc(-n2c(=O)c3c4c(sc3n(Cc3ccc(F)cc3)c2=O)CCCC4)cc1 | .
C=C(C)CSc1nc2sc3c(c2c(=O)n1-c1ccccc1)CCC(C)C3 (centres undefined) | .
Cc1ccc(Cn2c(C3CCN(C(=O)c4ccccc4F)CC3)n[nH]c2=O)cc1 | .
COCC1CN(C(=O)CCc2cccc(OC)c2)CC12CCNCC2 (centres undefined) | .
CC1CCCN(CCCNC(=O)CN2C(=O)CSc3ccc(S(=O)(=O)N4CCOCC4)cc32)C1 (centres undefined) | .
N#Cc1cc2c(nc1SCC(=O)Nc1ccc(Cl)c(C(F)(F)F)c1)C1CCN2CC1 | 5µM
COc1ccc(C2=NOC3(CCN([S+](=O)([O-])c4cccs4)C3)C2)cc1 (centres undefined) | .
COCCN[C@H]1[C@@H]2OC[C@@H](O2)[C@@H](NCc2ccc(-c3ccccc3)cc2)[C@@H]1O | 10µM
SMILES | Pf Dd2 inh
O=S(=O)(c1cccc(Cl)c1)n1c(/C=C/c2ccccc2Cl)nc2ccccc21 | .
COc1ccc(Cl)cc1C(=O)N1CC2CC(C1)[C@H]1CCCC(=O)N1C2 (some centres undefined) | .
Cc1n[nH]c(C)c1S(=O)(=O)N(CC(=O)NC(C)c1ccccc1)c1ccc(C(C)C)cc1 (centres undefined) | .
O=C(/C=C/c1ccccc1)Nc1nc2n(n1)C(c1ccc(Cl)cc1)C=C(c1ccccc1)N2 (centres undefined) | 11.2µM
CCOCC(=O)N1CCC(c2nc(-c3cccnn3)no2)CC1 | .
CCC1CCCCN1C(=O)CSc1n[nH]c(-c2ccccc2Cl)n1 (centres undefined) | .
CCOC(=O)c1c(NC(=O)c2ccc(F)cc2)sc2c1CCC(CC)C2 (centres undefined) | .
COc1cccc2cc(-c3nnc(-c4ccc(Cl)cc4)o3)c(=O)oc12 | .
O=C(CNC(=O)c1ccc(F)cc1)OCc1cc(=O)n2nc(C3CCCCC3)sc2n1 | .
Cc1ccc(NC(=O)c2cc3c(N4CCCC4)nc(C)cn3n2)cc1 | .
COCCc1ccc(OCc2ccccc2-c2cc(C)n[nH]c2=O)cc1 | .
COc1ccc(-c2nnc(SCC(=O)Nc3ccc(C)c(C)c3)s2)cc1 | .
CC(C)c1ccc(NC(=O)Cn2cc(S(=O)(=O)N3CCN(c4ccccc4F)CC3)c3ccccc3c2=O)cc1 | 10µM
O=C(Nc1ccc(-c2nnc3n2CCCC3)cc1)C1CC1 | .
COc1ccc(CNC(=O)C2CCCN(C(=O)c3cnn(-c4ccc(F)cc4)c3-n3cccc3)C2)cc1 (centres undefined) | .
CC(C)(C)OC(=O)N1CCC(NC(=O)c2nc(-c3ccccc3)c3ccccn23)CC1 | .
Cc1ccccc1C(=O)N1CCC(c2nn(Cc3ccccc3)c(=O)[nH]2)CC1 | .
O=C(c1ccc2c(c1)OCO2)N1CCC(C(=O)O)(c2ccccc2)CC1 | .
CCOC(=O)Cn1c(=O)n(CC2CCCO2)c2nc(-c3ccccc3)nc(C(N)=O)c21 (centres undefined) | .
Cc1nc2n(c1C(=O)Nc1cc(-c3ccc(F)cc3)[nH]n1)CCC(Nc1ccc(F)cc1)C2 (centres undefined) | 8.91µM
COc1cccc(C(=O)NC[C@@H]2CC[C@H]3C[C@@H]2C3(C)C)c1 | 11.2µM
CC(=O)N1CCCC1c1nc2ccccc2n1Cc1ccc(F)cc1 (centres undefined) | .
